“And” between values parts separate entries of the source, which are not always exact repeats. Equal values may be shown once. Records with an inconclusive call do not appear. The source made the active and inactive calls. Unless noted, calls come from the whole dose curve; as a rule, active = well fitted curve in the direction sought with a large enough effect; inconclusive = small, poorly fitted or top-dose-only effect, or another doubt; inactive = no such curve, though single readings can be large; an effect the other way counts as inactive or inconclusive.

Here are results for 12 molecules from PubChem BioAssay (NCATS).

Test [1] has as its target Peroxisome proliferator-activated receptor delta (Homo sapiens) (UniProt Q03181). Put plainly: qHTS assay for small molecule agonists of peroxisome proliferator-activated receptor delta signaling (AID 588534; calls by dose curve;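 note: 0% = DMSO basal wells and 100% = positive control agonist at 10 µM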). In a few lines: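 Agonist-mode qHTS; reporter cells, 5 hrs 37 C pre-incubation; compound titration, 18 hrs 37 C; CCF4 dye, 2 hrs RT; fluorescence read. EC50/efficacy via Hill fit.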
Background: qHTS replaces the single test concentration by a dilution series.

Test [2] has as its target Nuclear receptor ROR-gamma (Homo sapiens) (UniProt P51449). Put plainly: qHTS assay for small molecule antagonists of the retinoid-related orphan receptor gamma (ROR-gamma) signaling pathway (AID 651802). Note: nearly all actives have a fitted effect of over 60% in size. Note: potency is the fitted concentration of half-maximal effect. The gist of the method:
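Steps: cells dispensed; compound or DMSO transferred by pin tool; doxycycline added to induce the ROR response element-driven luciferase; plates held 16hr at 37C; ONE-Glo added and luminescence measured.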

Test [3] is described as follows: qHTS for Inhibitors of the vitamin D receptor (VDR): Hit Validation using a Texas Red Assay (AID 602201). Note: potency is the fitted concentration of half-maximal effect. In a few lines: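 Fluorescence polarization with 1.5 uM VDR-LBD, LG19078 and 7 nM Texas Red (final). After 2 hours at ambient temperature, read at Ex 595 nm/Em 615 nm.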
The target in test [4] is Vitamin D3 receptor (Homo sapiens) (UniProt P11473). Put plainly: qHTS assay for small molecule antagonists of vitamin D receptor signaling (AID 588541; calls by dose curve;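 note: receptor activated by calcitriol during compound treatment; series mostly up to about 77 µM; % is set by controls: 0 for no effect and ±100 for the full control effect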). In a few lines: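 VDR-UAS-bla HEK293T cells in 2% charcoal-stripped FBS were stimulated with 1-alpha,25-dihydroxyvitamin D3 (3 nM final) plus compound for 16 h at 37 C. The beta-lactamase CCF4 readout was normalized to 50 nM agonist and DMSO, and Hill fits gave IC50.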

Test [5] can be described thus: qHTS assay for small molecule agonists of the antioxidant response element (ARE) signaling pathway (AID 651741; active = well fitted activation curve with a large enough effect in the signal ratio; the % refers to the signal ratio; note: potency is the fitted concentration of half-maximal effect). In a few lines:
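Stably integrated ARE-beta-lactamase reporter HepG2 cells; 16 h compound incubation, 37 C; LiveBLAzer FRET substrate 2 h at room temperature; fluorescence intensity.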

The nature of test [6]: qHTS assay for small molecule activators of the p53 signaling pathway (AID 651743; active = well fitted activation curve with a large enough effect in the signal ratio, not every such curve was filed as active; the % refers to the signal ratio; note: series mostly up to about 92 µM; % of control where 0% means no effect). To be noted: HCT-116 p53RE-bla, beta-lactamase FRET ratio, 16 h; activation: stronger effect = higher value. In a few lines: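 Following 16 hours of compound exposure at 37 C, HCT-116 cells bearing the p53RE-bla reporter were loaded with LiveBLAzer B/G FRET substrate for 2 hours at room temperature and fluorescence intensity was recorded.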

Test [7] can be described thus: qHTS assay for environmental chemicals that activate the Aryl hydrocarbon Receptor (AhR) signaling pathway (AID 651777). Note: % of control where 0% means no effect; nearly all actives have a fitted effect of over 15% in size. To be noted: 1A2-DRE human hepatoma cells, luciferase, 24 h; activation: stronger effect = higher value. The gist of the method:
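Human hepatoma 1A2-DRE cells stably carrying a DRE/CYP1A2 promoter–luciferase reporter, 1,200 cells/well, exposed to compound 24 hr at 37 C. Luciferase read by One-Glo luminescence after 30 min at room temperature; increased signal marks AhR activation.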

Test [8] can be described thus: qHTS assay for small molecule agonists of the antioxidant response element (ARE) signaling pathway measured by Nrf2-dependant transcriptional activity (AID 720636; active = well fitted curve in the direction sought with a large enough effect in the repeat runs; an effect the other way counts as inactive or inconclusive; note: % of control where 0% means no effect). In a few lines:
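ARE-luc HepG2 cells carrying an Nrf2-responsive luciferase reporter, in medium with 1% dialyzed FBS, exposed to compound for 16 hr at 37 C, 5% CO2. Luminescence read 30 min after ONE-Glo addition.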

Test [9] in a line: qHTS assay for small molecule agonists of the antioxidant response element (ARE) signaling pathway measured by Nrf2-dependant transcriptional activity - cell viability counter screen (AID 720653; active = well fitted curve in the direction sought with a large enough effect in the repeat runs; an effect the other way counts as inactive or inconclusive; note: potency is the fitted concentration of half-maximal effect; for max response: % is set by controls: 0 for no effect and ±100 for the full control effect). To be noted: ARE-bla HepG2 viability, CellTiter-Glo ATP luminescence, 16 h; max response: stronger effect = lower value. The gist of the method:
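ARE-bla HepG2 cells treated with compounds for 16 h at 37C; this counter screen measures viability as intracellular ATP by CellTiter-Glo luminescence after 30 min at room temperature.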

Test [10] in a line: qHTS assay for cell viability of the p53RE-bla HCT-116 cell line (AID 743292). Note: potency is the fitted concentration of half-maximal effect; nearly all actives have a fitted effect of over 55% in size. In a few lines: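 CellSensor p53RE-bla HCT-116 cells (4,000/well) pre-incubated 5 h at 37 C, then exposed to compounds in DMSO for 16 h at 37 C. Viability read as ATP content by CellTiter-Glo luminescence after 30 min at room temperature.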
Test [11] has as its target Nuclear receptor subfamily 1 group I member 2 (Rattus norvegicus) (UniProt Q9R1A7). Put plainly: qHTS assay for small molecule activators of the rat pregnane X receptor (rPXR) signaling pathway (AID 651751; call rule not given here; note: 0% is about no effect). The settings on record: rPXR reporter cells, luciferase (One-Glo), 24 h.
The nature of test [12]: MultiTox-Fluor Cytotoxicity Assay - LYMP1-001 - Live Cells (AID 947).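 Note: 0% = DMSO only and full inhibition = tetraoctylammonium bromide control.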
Test [13] in a line: qHTS assay for small molecule agonists of retinoid X receptor alpha signaling (AID 588544). To be noted: HEK293T RXRa-UAS-bla, beta-lactamase reporter, 18 h; 530 nm emission.
Test [14] is described as follows: qHTS assay for small molecule disruptors of the mitochondrial membrane potential - 1 hr assay (AID 651754; calls by dose curve; note: potency is the fitted concentration of half-maximal effect; nearly all actives have a fitted effect of over 35% in size). The gist of the method:
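Loss of mitochondrial potential shifts the cationic dye from red mitochondrial aggregates to green cytoplasmic monomers. Cells (HepG2) are treated with compound for 1 hr before a 30 min dye incubation at 37C.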

Test [15] is described as follows: qHTS assay for small molecule disruptors of the mitochondrial membrane potential - 5 hr assay (AID 651755; calls by dose curve; note: potency is the fitted concentration of half-maximal effect; nearly all actives have a fitted effect of over 40% in size). The gist of the method:
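Read-out: ratiometric Mito-MPS fluorescence, green monomer (ex 490/em 535) vs red mitochondrial aggregate (ex 540/em 590). HepG2 cells treated 5 hr at 37C before 30 min dye loading.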

The target in test [16] is Cytochrome P450 3A4 (Homo sapiens) (UniProt P08684). Put plainly: qHTS Assay for Inhibitors and Substrates of Cytochrome P450 3A4 (AID 884). Note: potency is the fitted concentration of half-maximal effect; nearly all actives have a fitted effect of over 50% in size. In a few lines: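 Luminescent readout of luciferin produced by CYP3A4 (20 nM) dealkylation of Luciferin-PPXE, 25 uM (its KM). NADPH-driven reaction ran 60 min at RT after 10 min compound preincubation; data scaled to 57 uM ketoconazole as 100% inhibition.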

The target is the same in test [17]. Put plainly: qHTS Assay for Activators of Cytochrome P450 3A4 (AID 885). Note: nearly all actives have a fitted effect of over 65% in size. In a few lines: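 Luminescent readout of luciferin formed from 25 uM Luciferin-PPXE (KM level) by 20 nM CYP3A4 in 200 mM KPO4, with 60 min NADPH-driven reaction at room temperature after 10 min compound exposure. Ketoconazole (57 uM) defined 100% inhibition.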
A short description of test [18]: Confirmation and Secondary Assay for Modulators of Hemoglobin Beta Chain Splicing at IVS2 654 locus (AID 910).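 Note: HeLa cells stably carrying EGFP split by mutant beta-globin IVS2-654 intron; % of control where 0% means no effect.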 The gist of the method: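 HeLa cells stably expressing EGFP interrupted by β-globin IVS2-654 intron, seeded overnight in Opti-MEM/2% FCS, then treated 2 days at 37 °C. Restored splicing read as total peak GFP intensity per well by laser scanning cytometry (488 nm excitation, 500–520 nm emission); 500 nM antisense PNA as control.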

Test [19] in a line: Confirmation and Secondary Assay for Modulators of Hemoglobin Beta Chain Splicing at IVS2 705 locus (AID 930).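 Note: HeLa cells stably expressing the EGFP-705 splicing reporter; GFP fluorescence per well restored by corrected splicing of the IVS2-705 intron in EGFP; series mostly up to about 46 µM; % of control where 0% means no effect.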 In a few lines: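 HeLa cells stably carrying EGFP interrupted by mutant beta-globin intron 2 (IVS2-705) treated 2 days at 37C with compound; 500 nM antisense PNA as control. Correct splicing read as total peak GFP intensity per well by laser-scanning cytometry.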
For test [20], the target named is Thyroid hormone receptor beta (Homo sapiens) (UniProt P10828). Put plainly: qHTS assay for small molecule agonists of thyroid hormone receptor beta signaling (AID 588545; calls by dose curve;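 note: 0% = DMSO only and 100% = 10 nM T3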). In a few lines: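 Beta-lactamase reporter activity under TR response element control is measured in HEK 293 cells after 18 hrs compound exposure. Signal is ratiometric CCF4 fluorescence, 460/530 nm.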

The nature of test [21]: qHTS assay for small molecule antagonists of retinoid X receptor alpha signaling (AID 588546).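 Note: cells stimulated with 9-cis-retinoic acid as agonist; % is set by controls: 0 for no effect and ±100 for the full control effect.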 To be noted: HEK293T RXRa-UAS-bla, beta-lactamase ratio, antagonist mode; measured here: W530 green channel, cytotoxicity proxy. In a few lines:
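Beta-lactamase reporter inhibition, read as CCF4 fluorescence ratio (ex 405, em 460/530 nm) after 2 h at RT. HEK293T UAS-bla cells, 2500/well, were stimulated with 9-cis-RA at 500 or 100 nM final alongside test compound for 18 h at 37 C.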

Test [22] has as its target Thyroid hormone receptor beta (Homo sapiens) (UniProt P10828). Put plainly: qHTS assay for small molecule antagonists of thyroid hormone receptor beta signaling (AID 588547; active = well fitted inhibition curve with a large enough effect in the signal ratio, with a control signal flat, not every such curve was filed as active; the % refers to the signal ratio; note: potency is the fitted concentration of half-maximal effect). The settings on record: TR-UAS-bla HEK293, beta-lactamase ratio, antagonist mode, 18 h. In a few lines:
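TR-UAS-bla GripTite HEK293 cells in 2% charcoal/dextran FBS medium; compounds 0.59 nM to 92 uM with T3 at 0.4nM final, 18 h at 37 C. Beta-lactamase read by CCF4 fluorescence (460/530 nm); Hill fits gave IC50 and efficacy.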

Test [23] deals with Peroxisome proliferator-activated receptor alpha (Homo sapiens) (UniProt Q07869). Put plainly: qHTS assay for small molecule agonists of the peroxisome proliferator-activated receptor alpha (PPARalpha) signaling pathway (AID 651778). Note: % of control where 0% means no effect. To be noted: PathHunter PPARalpha complementation, chemiluminescence, 6 h; max response: stronger effect = higher value. The gist of the method:
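Enzyme-fragment complementation assay in which ligand-bound PPARalpha translocates and forms an active enzyme that generates chemiluminescence. Cells were plated overnight, exposed to compound for 6 hr at 37 C, and then given detection reagent for 60 min at room temperature.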

Test [24] is described as follows: qHTS assay for cell viability of HEK293 cells (AID 743288). Note: potency is the fitted concentration of half-maximal effect; nearly all actives have a fitted effect of over 50% in size. To be noted: ATP luminescence (CellTiter-Glo), 18 h; max response: stronger effect = lower value. The gist of the method:
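ATP luminescence (CellTiter-Glo) reports metabolically competent cell number after parental HEK293 cells, 2,000/well, were treated with DMSO-dissolved compounds for 18 h at 37 C; reagent incubation 30 min, room temperature.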

Nuclear receptor ROR-gamma (Homo sapiens), sequence (P51449 whole entry, looked up): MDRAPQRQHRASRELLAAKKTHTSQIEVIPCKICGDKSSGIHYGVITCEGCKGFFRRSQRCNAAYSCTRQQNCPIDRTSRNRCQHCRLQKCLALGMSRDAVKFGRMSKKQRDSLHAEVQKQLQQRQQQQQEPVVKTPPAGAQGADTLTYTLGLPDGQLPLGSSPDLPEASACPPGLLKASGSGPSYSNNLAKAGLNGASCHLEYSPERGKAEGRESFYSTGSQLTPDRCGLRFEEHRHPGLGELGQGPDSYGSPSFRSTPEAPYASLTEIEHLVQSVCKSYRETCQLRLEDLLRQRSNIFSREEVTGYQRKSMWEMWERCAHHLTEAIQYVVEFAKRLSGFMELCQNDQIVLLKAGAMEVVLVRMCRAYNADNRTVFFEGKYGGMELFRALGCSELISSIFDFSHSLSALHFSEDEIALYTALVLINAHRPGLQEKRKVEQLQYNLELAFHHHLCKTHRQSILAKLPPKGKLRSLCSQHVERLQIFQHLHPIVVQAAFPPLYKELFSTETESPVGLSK
Peroxisome proliferator-activated receptor delta (Homo sapiens), sequence (Q03181 whole entry, looked up): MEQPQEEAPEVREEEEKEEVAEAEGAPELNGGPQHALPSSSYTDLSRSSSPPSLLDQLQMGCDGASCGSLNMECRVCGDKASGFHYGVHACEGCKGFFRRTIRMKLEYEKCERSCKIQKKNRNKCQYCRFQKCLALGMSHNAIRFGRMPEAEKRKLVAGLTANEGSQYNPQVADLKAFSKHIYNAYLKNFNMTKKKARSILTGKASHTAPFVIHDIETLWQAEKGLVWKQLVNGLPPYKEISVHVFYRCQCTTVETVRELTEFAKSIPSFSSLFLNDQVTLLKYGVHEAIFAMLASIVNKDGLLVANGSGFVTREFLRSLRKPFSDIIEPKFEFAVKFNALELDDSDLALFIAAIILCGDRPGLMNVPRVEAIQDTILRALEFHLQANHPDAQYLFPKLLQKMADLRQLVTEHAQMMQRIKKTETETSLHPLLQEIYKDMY
Cytochrome P450 3A4 (Homo sapiens), sequence (P08684 whole entry, looked up): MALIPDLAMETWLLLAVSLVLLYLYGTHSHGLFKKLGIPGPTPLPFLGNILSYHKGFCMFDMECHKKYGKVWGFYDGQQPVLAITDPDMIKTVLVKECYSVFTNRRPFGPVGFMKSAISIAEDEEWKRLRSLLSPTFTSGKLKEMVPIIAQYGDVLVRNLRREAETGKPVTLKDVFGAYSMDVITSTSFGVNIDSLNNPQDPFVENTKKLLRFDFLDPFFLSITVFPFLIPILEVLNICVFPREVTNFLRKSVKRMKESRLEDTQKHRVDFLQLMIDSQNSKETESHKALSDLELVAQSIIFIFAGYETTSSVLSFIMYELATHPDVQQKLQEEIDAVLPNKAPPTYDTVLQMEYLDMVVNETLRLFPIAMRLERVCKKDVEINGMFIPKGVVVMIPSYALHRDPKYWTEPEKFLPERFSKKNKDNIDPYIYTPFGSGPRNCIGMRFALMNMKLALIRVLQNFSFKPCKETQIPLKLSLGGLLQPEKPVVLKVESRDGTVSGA
Thyroid hormone receptor beta (Homo sapiens), sequence (P10828 whole entry, looked up): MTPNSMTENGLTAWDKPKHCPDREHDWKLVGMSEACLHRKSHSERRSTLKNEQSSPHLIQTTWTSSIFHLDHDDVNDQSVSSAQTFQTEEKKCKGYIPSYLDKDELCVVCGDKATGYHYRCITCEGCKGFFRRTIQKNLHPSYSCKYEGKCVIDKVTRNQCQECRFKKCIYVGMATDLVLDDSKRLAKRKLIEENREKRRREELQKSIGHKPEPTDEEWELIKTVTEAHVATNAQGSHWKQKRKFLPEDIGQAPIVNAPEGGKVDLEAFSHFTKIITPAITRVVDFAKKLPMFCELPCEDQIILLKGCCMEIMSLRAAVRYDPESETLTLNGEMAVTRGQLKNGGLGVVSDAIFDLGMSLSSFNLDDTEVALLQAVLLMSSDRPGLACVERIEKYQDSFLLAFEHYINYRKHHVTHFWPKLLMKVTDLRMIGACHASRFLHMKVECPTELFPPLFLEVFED
Nuclear receptor subfamily 1 group I member 2 (Rattus norvegicus), sequence (Q9R1A7 whole entry, looked up): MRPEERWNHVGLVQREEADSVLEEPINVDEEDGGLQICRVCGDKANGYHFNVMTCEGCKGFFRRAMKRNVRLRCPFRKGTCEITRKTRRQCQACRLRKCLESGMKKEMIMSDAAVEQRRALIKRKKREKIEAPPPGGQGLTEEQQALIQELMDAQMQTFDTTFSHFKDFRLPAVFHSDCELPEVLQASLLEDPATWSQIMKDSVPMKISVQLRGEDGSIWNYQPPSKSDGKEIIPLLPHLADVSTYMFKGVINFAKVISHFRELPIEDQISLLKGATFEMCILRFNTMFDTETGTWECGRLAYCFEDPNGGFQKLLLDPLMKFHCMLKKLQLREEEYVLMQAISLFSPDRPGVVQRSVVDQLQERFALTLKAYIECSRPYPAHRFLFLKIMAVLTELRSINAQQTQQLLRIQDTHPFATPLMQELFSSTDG
Vitamin D3 receptor (Homo sapiens), sequence (P11473 whole entry, looked up): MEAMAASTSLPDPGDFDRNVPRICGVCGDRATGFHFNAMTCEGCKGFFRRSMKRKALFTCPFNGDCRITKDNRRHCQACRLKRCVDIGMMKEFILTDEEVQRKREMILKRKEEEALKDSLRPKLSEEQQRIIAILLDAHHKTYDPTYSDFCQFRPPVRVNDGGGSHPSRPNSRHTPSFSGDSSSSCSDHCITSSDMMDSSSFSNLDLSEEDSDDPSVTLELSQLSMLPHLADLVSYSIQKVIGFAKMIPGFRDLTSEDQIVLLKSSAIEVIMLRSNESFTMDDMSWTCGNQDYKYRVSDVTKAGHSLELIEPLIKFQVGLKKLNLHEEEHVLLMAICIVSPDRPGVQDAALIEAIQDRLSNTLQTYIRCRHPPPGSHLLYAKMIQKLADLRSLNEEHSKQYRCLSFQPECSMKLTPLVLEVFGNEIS
Peroxisome proliferator-activated receptor alpha (Homo sapiens), sequence (Q07869 whole entry, looked up, the tested form may be a part): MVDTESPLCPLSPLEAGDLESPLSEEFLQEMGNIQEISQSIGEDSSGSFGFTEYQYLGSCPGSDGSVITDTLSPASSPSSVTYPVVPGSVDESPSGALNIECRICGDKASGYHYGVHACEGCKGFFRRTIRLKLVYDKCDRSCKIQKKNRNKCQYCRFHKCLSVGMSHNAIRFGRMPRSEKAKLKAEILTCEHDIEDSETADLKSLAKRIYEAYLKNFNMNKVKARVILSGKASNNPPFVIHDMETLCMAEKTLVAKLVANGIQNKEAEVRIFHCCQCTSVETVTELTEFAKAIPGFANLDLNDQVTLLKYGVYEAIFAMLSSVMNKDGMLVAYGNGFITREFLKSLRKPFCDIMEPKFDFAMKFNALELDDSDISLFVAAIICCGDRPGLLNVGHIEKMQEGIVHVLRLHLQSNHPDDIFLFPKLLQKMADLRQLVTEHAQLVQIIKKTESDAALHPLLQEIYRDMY

Regarding `Cc1cccc(C)c1`, in test [1], the molecule was called inactive. For the same molecule, in test [2], the Potency entry is “inactive”.

`CCOC(=O)c1c(NS(=O)(=O)c2ccccc2)n(CCCOC)c2nc3ccccc3nc12`: the Potency in [3] is 3.55 µM (active).

As for `ClC1=C(Cl)[C@]2(Cl)[C@H]3[C@H]([C@@H]4C=C[C@H]3C4)[C@]1(Cl)C2(Cl)Cl`, the Potency entry in [4] and in [8] was “inactive” each time. The Potency in test [5] is 61.1 µM (active); in test [10], 44.7 µM (active). Also, the activation is -0.297% (inactive) in test [6] and 0.0639% (inactive) in [7]. For the same molecule, the figures for the max response in test [9] and in test [11] were -24.6% (inactive) and 7.41% (inactive), respectively.

For the molecule `O=C(O)CCn1cc(C=C2C(=O)NC(=S)NC2=O)c(-c2cccc(Cl)c2)n1`, the Potency result in test [3] is “inactive”.

With `CN(C)C=O`, in test [12], the Potency result is “inactive”. Besides, the max response in test [13] was 2.34% and -5.07% and -17.6%.

Consider `CN1CCC(O)(c2cccs2)C(C(=O)c2cccs2)C1` (stereo unspecified), for which the Potency in [3] is 28.2 µM (active).

As to `COC(=O)COc1ccc(/C=C2\C(=O)NC(=S)N(c3ccc(C)cc3)C2=O)cc1OC`, the Potency result in [3] is “inactive”.

Take `OCC(CBr)(CBr)CBr`: in test [1], the result was inactive. Also, the Potency entry in test [2] is “inactive”.

Turning to `Cc1ccccc1N1C(=O)NC(=O)/C(=C\c2cnn(-c3ccccc3)c2)C1=O`, the Potency result in test [3] is “inactive”.

For the molecule `Oc1cc(Cl)cc(Cl)c1Cl`, the call in test [1] was inactive. Further, the Potency was 66.8 µM (active) in [5], 42.2 µM (active) in test [14], 42.2 µM (active) in [15] and 18.8 µM (active) in [2].

As to `N#Cc1c(Cl)c(Cl)c(Cl)c(C#N)c1Cl`, the Potency in [16] is 3.16 µM (active); in test [22], 2.51 µM (active); in test [9], 70.8 µM (active); in test [24], 15.8 µM (active). Further, the Potency result in test [17], in [18] and in [20] was “inactive” each time. Also, in test [19], the molecule was called inactive. The figures for the max response in test [21] and in [23] were -33.7% and -3.28% (inactive), respectively.

As to `CC(CCl)OC(C)CCl` (stereo unspecified), in test [1], the molecule was classed as inactive. The Potency result in test [2] is “inactive”.
